Measured values published in ChEMBL document CHEMBL3988442, “University of Dundee, Small-Polar-MMV Screening Library” (2021).
For some assays here: Results with a measured potency or affinity are listed apart.

Experiments:
Parameters in all cases: scale not given: direction of the effect not stated beside the values
[1] = target: Protein translocase subunit SecA (Escherichia coli (strain K12)) (UniProt P10408); experiment: Assay to Identify E. coli SecA ATPase Inhibitors; assay type: functional; conditions: 30 µM
[2] = target: T1, Ubiquitin-activating enzyme e1, putative (Leishmania donovani (strain BPK282A1)) (UniProt E9BSI1); experiment: Leishmania donovani Ubiquitin Activating Enzyme (LdE1); assay type: functional; conditions: 30 µM
T1 sequence (whole entry): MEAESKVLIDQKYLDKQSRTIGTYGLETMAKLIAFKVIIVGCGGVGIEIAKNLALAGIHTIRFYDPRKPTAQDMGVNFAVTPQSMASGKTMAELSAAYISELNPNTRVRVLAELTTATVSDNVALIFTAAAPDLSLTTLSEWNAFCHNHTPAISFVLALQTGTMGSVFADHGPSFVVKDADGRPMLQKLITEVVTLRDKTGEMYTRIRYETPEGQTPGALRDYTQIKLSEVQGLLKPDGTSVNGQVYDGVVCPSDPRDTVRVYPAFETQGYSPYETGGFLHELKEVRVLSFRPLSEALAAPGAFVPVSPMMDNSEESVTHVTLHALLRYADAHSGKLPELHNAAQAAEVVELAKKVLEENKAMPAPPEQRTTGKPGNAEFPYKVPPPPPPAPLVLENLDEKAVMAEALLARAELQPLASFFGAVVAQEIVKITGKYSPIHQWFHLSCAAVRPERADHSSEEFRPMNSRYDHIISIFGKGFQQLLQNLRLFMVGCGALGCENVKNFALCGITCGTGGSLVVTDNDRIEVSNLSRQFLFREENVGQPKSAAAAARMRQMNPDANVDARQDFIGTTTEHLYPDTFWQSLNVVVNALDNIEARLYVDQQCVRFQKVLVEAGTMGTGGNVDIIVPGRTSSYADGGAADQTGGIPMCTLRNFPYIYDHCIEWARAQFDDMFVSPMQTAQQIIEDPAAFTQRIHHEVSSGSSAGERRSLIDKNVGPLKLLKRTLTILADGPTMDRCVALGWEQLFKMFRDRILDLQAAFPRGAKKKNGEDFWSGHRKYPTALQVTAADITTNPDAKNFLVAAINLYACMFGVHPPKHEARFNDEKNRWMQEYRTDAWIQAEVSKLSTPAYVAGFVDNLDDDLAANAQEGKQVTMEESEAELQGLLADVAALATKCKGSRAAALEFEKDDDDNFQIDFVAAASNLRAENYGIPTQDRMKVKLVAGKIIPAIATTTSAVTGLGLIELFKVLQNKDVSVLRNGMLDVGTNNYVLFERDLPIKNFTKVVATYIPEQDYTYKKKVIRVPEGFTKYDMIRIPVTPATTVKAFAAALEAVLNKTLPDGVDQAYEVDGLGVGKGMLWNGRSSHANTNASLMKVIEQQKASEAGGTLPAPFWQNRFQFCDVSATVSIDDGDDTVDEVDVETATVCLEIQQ

[3] = target: AMP-activated protein kinase, AMPK (Homo sapiens) (UniProt P54646+O43741+P54619+Q9UGJ0+Q9Y478+Q13131+Q9UGI9); experiment: AMP-dependent Kinase enzyme assay. An in vitro enzyme assay that detects ADP turnover that is directly proportional to AMPK activity. This uses naive AMPK that is activated during the assay with MK-8722; assay type: functional; conditions: 30 µM
[4] = target: Sialic acid-binding Ig-like lectin 9 (Homo sapiens) (UniProt Q9Y336); experiment: Hs-Siglec9 ALPHAscreen SOP 20170721; conditions: 10 µM
Trypanosoma cruzi = experiment: Trypanosoma cruzi phosphomannomutase and mannose-1-phosphate guanylyltransferase assay; assay type: functional; conditions: 10 µM
[5] = target: T2, Arginase-2, mitochondrial (Homo sapiens) (UniProt P78540); experiment: in vitro enzyme assay to detect the production of urea directly proportional to the activity of Arginase II; assay type: functional; conditions: 33.3 µM; also: in the data most compounds retested in dose-response had high values
T2 sequence (whole entry): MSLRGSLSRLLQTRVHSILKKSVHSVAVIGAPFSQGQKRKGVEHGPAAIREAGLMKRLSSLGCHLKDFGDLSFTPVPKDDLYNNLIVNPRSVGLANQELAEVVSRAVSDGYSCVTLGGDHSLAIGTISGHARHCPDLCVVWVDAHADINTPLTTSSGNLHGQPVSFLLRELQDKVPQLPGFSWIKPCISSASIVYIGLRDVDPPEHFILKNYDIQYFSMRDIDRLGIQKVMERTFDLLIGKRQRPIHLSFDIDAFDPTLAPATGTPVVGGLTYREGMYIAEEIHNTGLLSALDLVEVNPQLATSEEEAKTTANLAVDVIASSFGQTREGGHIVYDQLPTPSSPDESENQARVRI

[6] = target: T3, Proteasome subunit beta (Trypanosoma cruzi) (UniProt O96673); experiment: Trypanosoma cruzi proteasome chymotrypsin-like activity (TcProtChymo) assay.; also: in the data most compounds retested in dose-response had high values; assay type: functional; conditions: 9.37 µM
T3 sequence (whole entry): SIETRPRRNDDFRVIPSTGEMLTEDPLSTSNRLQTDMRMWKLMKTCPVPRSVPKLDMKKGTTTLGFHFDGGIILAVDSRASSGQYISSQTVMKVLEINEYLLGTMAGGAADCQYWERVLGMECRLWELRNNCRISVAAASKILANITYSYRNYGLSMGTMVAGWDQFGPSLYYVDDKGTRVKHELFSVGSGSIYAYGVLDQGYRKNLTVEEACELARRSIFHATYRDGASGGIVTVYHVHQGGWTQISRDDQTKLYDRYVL

Homo sapiens = organism: Homo sapiens; experiment: To identify inhibition of the IFN signalling (Jak-Stat) pathway via expression of an eGFP reporter gene under the control of an IFN-stimulated response element (ISRE) containing MxA promoter.; assay type: functional; conditions: 30 µM
[7] = target: T4, Tyrosyl-tRNA synthetase, putative (Trypanosoma cruzi (strain CL Brener)) (UniProt Q4DSP6); experiment: Trypanosoma cruzi tyrosyl tRNA synthetase (TcYRS) _High Tyrosine SOP; assay type: functional; conditions: 30 µM; also: in the data most compounds retested in dose-response had high values
T4 sequence (whole entry): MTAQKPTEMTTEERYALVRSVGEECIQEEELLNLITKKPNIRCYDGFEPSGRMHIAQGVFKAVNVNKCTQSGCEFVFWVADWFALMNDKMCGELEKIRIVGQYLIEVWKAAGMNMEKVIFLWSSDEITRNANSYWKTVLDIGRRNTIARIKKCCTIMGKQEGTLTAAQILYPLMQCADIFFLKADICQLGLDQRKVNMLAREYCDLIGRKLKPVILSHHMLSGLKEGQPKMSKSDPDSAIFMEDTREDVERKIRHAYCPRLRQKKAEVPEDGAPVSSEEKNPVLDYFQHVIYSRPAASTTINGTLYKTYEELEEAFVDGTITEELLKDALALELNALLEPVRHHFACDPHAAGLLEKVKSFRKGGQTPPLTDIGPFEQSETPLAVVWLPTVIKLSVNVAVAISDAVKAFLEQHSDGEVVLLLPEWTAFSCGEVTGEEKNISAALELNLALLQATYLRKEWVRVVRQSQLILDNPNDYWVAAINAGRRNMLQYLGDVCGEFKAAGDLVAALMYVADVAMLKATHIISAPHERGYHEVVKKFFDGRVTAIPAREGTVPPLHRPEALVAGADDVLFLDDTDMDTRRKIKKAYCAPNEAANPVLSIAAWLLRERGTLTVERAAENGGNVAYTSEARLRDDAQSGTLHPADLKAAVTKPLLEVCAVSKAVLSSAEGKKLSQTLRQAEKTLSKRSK

[8] = target: T4, Tyrosyl-tRNA synthetase, putative (Trypanosoma cruzi (strain CL Brener)); experiment: Trypanosoma cruzi tyrosyl tRNA synthetase (TcYRS) SOP; assay type: functional; conditions: 30 µM
[9] = target: Chromo domain-containing protein 1 (Saccharomyces cerevisiae (strain ATCC 204508 / S288c) (Baker's yeast)) (UniProt P32657); experiment: ScCHD-1 Enzyme Inhibition Assay; assay type: functional; conditions: 30 µM; also: in the data most compounds retested in dose-response had high values
Chain of Chromo domain-containing protein 1 (Saccharomyces cerevisiae (strain ATCC 204508 / S288c) (Baker's yeast)) (P32657 whole entry, the tested form may be a part): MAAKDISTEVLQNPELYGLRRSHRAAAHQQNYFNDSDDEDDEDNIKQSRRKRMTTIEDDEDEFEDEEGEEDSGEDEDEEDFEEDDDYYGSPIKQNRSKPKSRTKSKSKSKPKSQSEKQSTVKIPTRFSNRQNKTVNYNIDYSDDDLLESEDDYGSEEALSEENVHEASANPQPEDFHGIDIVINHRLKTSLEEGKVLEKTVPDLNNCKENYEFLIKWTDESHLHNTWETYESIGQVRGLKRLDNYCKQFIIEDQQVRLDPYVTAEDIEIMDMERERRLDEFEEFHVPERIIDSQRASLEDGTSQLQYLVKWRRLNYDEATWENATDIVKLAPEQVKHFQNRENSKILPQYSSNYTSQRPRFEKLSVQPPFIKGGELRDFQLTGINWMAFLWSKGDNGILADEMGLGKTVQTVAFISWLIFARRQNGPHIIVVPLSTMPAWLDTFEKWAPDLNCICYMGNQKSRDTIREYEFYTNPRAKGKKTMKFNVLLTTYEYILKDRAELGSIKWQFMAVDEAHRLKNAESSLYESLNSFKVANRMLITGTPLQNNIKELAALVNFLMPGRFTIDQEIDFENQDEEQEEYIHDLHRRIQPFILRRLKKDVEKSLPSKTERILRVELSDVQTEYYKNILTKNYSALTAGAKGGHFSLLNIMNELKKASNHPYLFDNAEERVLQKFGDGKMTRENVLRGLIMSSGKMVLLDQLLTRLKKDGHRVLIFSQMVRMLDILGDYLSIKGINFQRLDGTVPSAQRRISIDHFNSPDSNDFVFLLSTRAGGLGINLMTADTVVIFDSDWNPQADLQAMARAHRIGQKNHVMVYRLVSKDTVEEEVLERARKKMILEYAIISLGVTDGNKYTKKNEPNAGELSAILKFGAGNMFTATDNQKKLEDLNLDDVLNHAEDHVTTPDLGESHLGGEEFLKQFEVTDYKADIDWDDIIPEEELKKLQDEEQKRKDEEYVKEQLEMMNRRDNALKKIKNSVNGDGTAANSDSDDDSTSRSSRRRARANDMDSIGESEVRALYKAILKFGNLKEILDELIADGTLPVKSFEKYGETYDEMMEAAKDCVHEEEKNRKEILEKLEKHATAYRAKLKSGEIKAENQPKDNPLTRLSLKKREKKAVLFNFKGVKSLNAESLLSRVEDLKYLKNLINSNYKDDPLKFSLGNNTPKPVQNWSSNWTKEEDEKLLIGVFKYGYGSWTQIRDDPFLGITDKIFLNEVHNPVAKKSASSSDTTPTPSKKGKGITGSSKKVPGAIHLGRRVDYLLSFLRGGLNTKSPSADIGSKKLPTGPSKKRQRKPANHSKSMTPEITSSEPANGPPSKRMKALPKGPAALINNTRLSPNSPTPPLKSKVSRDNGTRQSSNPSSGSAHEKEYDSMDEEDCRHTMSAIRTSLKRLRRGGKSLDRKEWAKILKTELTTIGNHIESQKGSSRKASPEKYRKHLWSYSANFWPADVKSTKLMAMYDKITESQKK

Chain of Sialic acid-binding Ig-like lectin 9 (Homo sapiens) (Q9Y336 whole entry): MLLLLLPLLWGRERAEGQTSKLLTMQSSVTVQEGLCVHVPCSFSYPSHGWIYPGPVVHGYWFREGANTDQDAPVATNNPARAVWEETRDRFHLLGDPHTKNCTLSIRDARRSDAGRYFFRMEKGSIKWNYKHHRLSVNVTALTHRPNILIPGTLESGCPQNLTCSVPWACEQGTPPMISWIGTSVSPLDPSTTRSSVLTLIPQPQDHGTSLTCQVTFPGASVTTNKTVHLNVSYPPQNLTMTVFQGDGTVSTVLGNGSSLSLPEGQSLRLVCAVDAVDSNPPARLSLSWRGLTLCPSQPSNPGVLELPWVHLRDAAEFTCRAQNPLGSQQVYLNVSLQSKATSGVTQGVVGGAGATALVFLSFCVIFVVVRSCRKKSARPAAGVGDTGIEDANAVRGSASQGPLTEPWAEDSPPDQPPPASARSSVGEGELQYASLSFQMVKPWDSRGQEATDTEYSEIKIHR
Chain of Protein translocase subunit SecA (Escherichia coli (strain K12)) (P10408 whole entry): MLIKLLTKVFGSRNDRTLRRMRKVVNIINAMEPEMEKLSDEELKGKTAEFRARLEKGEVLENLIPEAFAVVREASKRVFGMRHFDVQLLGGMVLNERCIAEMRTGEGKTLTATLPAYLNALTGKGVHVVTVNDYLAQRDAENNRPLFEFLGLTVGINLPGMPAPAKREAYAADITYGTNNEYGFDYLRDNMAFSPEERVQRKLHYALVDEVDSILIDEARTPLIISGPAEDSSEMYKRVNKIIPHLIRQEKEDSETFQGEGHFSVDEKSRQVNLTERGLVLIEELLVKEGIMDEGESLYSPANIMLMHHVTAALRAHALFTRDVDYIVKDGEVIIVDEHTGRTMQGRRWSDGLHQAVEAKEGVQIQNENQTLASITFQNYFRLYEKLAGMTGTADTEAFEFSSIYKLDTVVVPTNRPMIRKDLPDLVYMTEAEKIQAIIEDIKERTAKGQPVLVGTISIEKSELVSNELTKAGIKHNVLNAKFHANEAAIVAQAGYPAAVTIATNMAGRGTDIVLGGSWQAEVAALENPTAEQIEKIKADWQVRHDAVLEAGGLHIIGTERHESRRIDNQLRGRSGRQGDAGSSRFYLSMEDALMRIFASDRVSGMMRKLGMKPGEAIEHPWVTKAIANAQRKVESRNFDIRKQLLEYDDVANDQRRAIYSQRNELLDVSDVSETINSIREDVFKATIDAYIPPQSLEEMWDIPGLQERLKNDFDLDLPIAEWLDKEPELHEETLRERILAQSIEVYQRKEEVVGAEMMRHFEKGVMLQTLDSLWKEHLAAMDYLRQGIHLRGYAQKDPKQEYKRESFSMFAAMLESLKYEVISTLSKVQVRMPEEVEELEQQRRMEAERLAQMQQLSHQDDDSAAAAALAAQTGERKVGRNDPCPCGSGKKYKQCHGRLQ

SMILES | Percent Effect [1] | Percent Effect [2] | Percent Effect [3] | Percent Effect [4] | Percent Effect (Trypanosoma cruzi) | Percent Effect [5] | Percent Effect [6] | Percent Effect (Homo sapiens) | Percent Effect [7] | Percent Effect [8] | Percent Effect [9]
CCC1CN(C(=O)Nc2cnc3c(cnn3C(C)C)c2)CCO1 (stereo not given) | 0.162% | 13.5% | -1.29% | 10.7% | -5.48% | 0.554% | 17.6% | 22.8% | 6.93% | 18.3% | -2.08%
CC(NC(=O)NCCCOC1CCCCC1)c1nncn1C (stereo not given) | -0.354% | 2.7% | -2.09% | 21.6% | 4.18% | -1.29% | 16.2% | 5.68% | 3.96% | 25.6% | -7.07%
CNC(=O)c1cc2c(nc1NC(C)C)CCN(C(=O)NC(C)C)CC2 | -2.44% | 0% | -4.24% | -6.22% | -2.64% | -0.744% | -2.83% | -8.82% | 6.45% | 6.17% | -0.531%
CN1CC(=O)N(c2cccc(F)c2)CC12CCN(Cc1cccnc1)C2 (stereo not given) | 1.08% | 7.79% | 4.97% | 4.25% | -2.46% | 12.3% | 12.9% | 7.53% | 3.17% | 11.5% | -1.97%
CCCN1C(=O)CC(N2CCN(c3ccc(F)cc3)CC2)C1=O (stereo not given) | -0.321% | 13.2% | 5.3% | -9.41% | -3.99% | -7.1% | 11.6% | 11.5% | 0% | 7.79% | -5.52%
COCC1CN(Cc2ccc(C)o2)Cc2nnn(CC3CC3)c21 (stereo not given) | -3.94% | 2.6% | 4.37% | 2.36% | -2.46% | 2.76% | 0.832% | -1.19% | -2.15% | -1.24% | 5.36%
CNC(=O)CCc1cc(C)nc(C2CCCN2)c1 (stereo not given) | -6.62% | 14.9% | 6.02% | 1.63% | 2.17% | -3.02% | 6.08% | -9.75% | 2.15% | 11.7% | -23.7%
Cc1cnn(CC2CCCN2C(=O)c2cnc3n[nH]c(C)c3c2)c1 (stereo not given) | -6.55% | 16.5% | 0.256% | -4.46% | 2.36% | 0.645% | 7.55% | 2.33% | 3.12% | 20.2% | -32.5%
COCCC(=O)N1CCC2(COCc3cnc(-c4ccccc4)nc32)C1 (stereo not given) | -1.59% | 2.67% | 15.5% | -0.802% | -7.48% | 2.56% | 1.15% | 6.76% | -1.06% | 3.85% | -0.943%
CCN(CC)C(=O)c1nnn(-c2ccc(C)cc2)c1C1CC1 | -2.41% | 13.5% | -1.1% | 9.18% | 6.04% | 1.29% | -1.62% | 6.05% | 0% | 18.3% | -3.92%
